Experiment [1] can be described thus: Validation screen for small molecules that induce genotoxicity in human embryonic kidney (HEK293T) cells expressing luciferase-tagged ELG1 (AID 493106). Note: potency is the fitted concentration of half-maximal effect. The procedure, abridged:
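ELG1-luciferase reporter readout (ONE-Glo, 30 min, room temperature) after 16 hr compound treatment at 37 °C of HEK293T cells at 2,000 per well. Rising luminescence flags genotoxic stress.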

The target of experiment [2] is ATPase family AAA domain-containing protein 5 (Homo sapiens) (UniProt Q96QE3). Put plainly: Validation screen for small molecules that inhibit ELG1-dependent DNA repair in human embryonic kidney (HEK293T) cells expressing luciferase-tagged ELG1 (AID 493107). Note: nearly all actives have a fitted effect of over 70% in size. Note: potency is the fitted concentration of half-maximal effect. The procedure, abridged: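 Luciferase read-out, ONE-Glo, 30 min at room temperature, follows 16 h co-exposure at 37 C of compound and the DNA-damaging agent 5-fluorouridine. Cells: HEK293T with ELG1-luciferase fusion, 2,000 per well, DMSO as vehicle.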

A short description of experiment [3]: qHTS for Inhibitors of Cell Surface uPA Generation: Validation Assay (AID 493164).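 Note: RAW 264.7 macrophage cells exposed to compound for 18 h; 0% is about no effect.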 The procedure, abridged:
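ATP-Lite luminescence read-out: ATP remains high when uPA activity-dependent LF translocation into the cytoplasm is blocked. RAW 264.7 cells, 18 h compound exposure at 37 C; 7-point titration, 2.45 nM to 38.3 uM final.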

In experiment [4] the target is Galactokinase (Homo sapiens) (UniProt P51570). Nature of the experiment: qHTS Validation Assay for Inhibitors of Human Galactokinase (GALK) (AID 493189). Note: 0% is about no effect. The procedure, abridged: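 GALK (5 nM) with 35 uM ATP and 100 uM galactose in HEPES pH 8.0 with MgCl2, NaCl, DTT and BSA. Reaction ran 1 h at room temperature. Residual ATP read by Kinase-Glo Plus luminescence.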
In general terms: In qHTS, concentration-response curves come from the screen itself.

Experiment [5] can be described thus: Validation screen for small molecules that induce DNA re-replication in SW480 colon adenocarcinoma cells (AID 504364). Note: 0% is about no effect. In a few lines:
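Image-based DNA content read-out: Hoechst stain 40 min, total nuclear fluorescence intensity (ex 405 nm, em 500-530 nm) after 48 h compound exposure of 250 SW480 cells/well at 37 C, 5% CO2, versus DMSO vehicle.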

Experiment [6] deals with phosphoglycerate mutase (Leishmania major) (UniProt Q4Q090). Nature of the experiment: qHTS Validation Assay to Find Inhibitors of Phosphoglycerate Mutase (AID 504548).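 Note: end-point luminescence from Kinase-GloPlus after the PGAM reaction; series mostly up to about 58 µM; % is set by controls: 0 for no effect and ±100 for the full control effect.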 The procedure, abridged: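 Inhibition of L. major PGAM was assessed by Kinase-GloPlus luminescence following a 45-minute room-temperature reaction with enzyme at 1.25nM final.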
Experiment [7] addresses Ubiquitin carboxyl-terminal hydrolase 1 (Homo sapiens) (UniProt O94782). Nature of the experiment: Inhibitors of USP1/UAF1: Pilot qHTS (AID 504865).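 Note: rhodamine fluorescence freed from ubiquitin-rhodamine substrate followed over time; top concentration of the series differs between compounds; % is set by controls: 0 for no effect and ±100 for the full control effect; nearly all actives have a fitted effect of over 35% in size.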 The procedure, abridged:
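USP1/UAF1 complex at 1 nM preincubated 15 min at room temperature with compound, then Ub-Rho substrate added at 150 nM final. Fluorescence (480/540 nm) read kinetically in 50 mM HEPES pH 7.8, 0.5 mM EDTA, 1 mM TCEP, 0.1 mg/ml BSA, 0.01% Tween-20.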

Experiment [8] is described as follows: qHTS for Inhibitors of ATXN expression: Validation (AID 588378). Note: series mostly up to about 57 µM; % is set by controls: 0 for no effect and ±100 for the full control effect; nearly all actives have a fitted effect of over 75% in size. The procedure, abridged:
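HEK293 cells carrying ATXN2-firefly luciferase reporter, treated with compound 24 h at 37 °C. Viability read first by CellTiter-Fluor (405/525 nm), then reporter expression by Bright-Glo luminescence; controls were a known ATXN2 expression inhibitor and a luciferase inhibitor.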

Experiment [9] concerns the target DNA dC->dU-editing enzyme APOBEC-3G (Homo sapiens) (UniProt Q9HC16). Nature of the experiment: qHTS for inhibitors of Vif-A3G interactions: Validation (AID 588379). Note: 0% is about no effect. In a few lines:
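Yellow fluorescence (Ex 488, Em 500-530) of Vif-coexpressing HeLa A3G-eYFP cells, scanned by Acumen cytometer, reports blocked A3G degradation. Cells plated at 700/well overnight at 37 deg C before compound addition, then a further overnight compound incubation at 37 deg C.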

Experiment [10] has as its target Estrogen receptor (Homo sapiens) (UniProt P03372). Put plainly: qHTS assay for small molecule antagonists of estrogen receptor alpha signaling (AID 588513; active = well fitted curve in the direction sought with a large enough effect in the signal ratio, with a control signal flat, not every such curve was filed as active; the % refers to the signal ratio; note: % is set by controls: 0 for no effect and ±100 for the full control effect). In a few lines:
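ER-alpha-UAS-bla GripTite HEK 293 cells in 2% charcoal/dextran-treated FBS medium; compounds titrated (1:2, duplicate), then stimulated with 0.5 nM 17-beta-estradiol for 18 h at 37C. CCF4 beta-lactamase fluorescence; Hill-fit IC50 and efficacy.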

The target of experiment [11] is Androgen receptor (Homo sapiens) (UniProt P10275). Nature of the experiment: qHTS assay for small molecule agonists of androgen receptor signaling (AID 588515; active = well fitted curve in the direction sought with a large enough effect in the signal ratio, with a control signal flat; the % refers to the signal ratio; note: % is set by controls: 0 for no effect and ±100 for the full control effect). Conditions: AR-UAS-bla HEK293, beta-lactamase ratio, agonist 16 h; stronger effect = higher value. In a few lines:
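Stimulation of an AR-responsive β-lactamase reporter in GripTite HEK293 cells was measured after 16 h compound exposure at 37 °C, via CCF4 fluorescence after 2 h RT. EC50 from Hill fits, normalized to R1881 at 30 nM.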

Experiment [12] in a line: Nrf2 qHTS screen for inhibitors: Validation (AID 493153; active = well fitted inhibition curve with a large enough effect in the main read-out, with a control signal flat, not every such curve was filed as active). To be noted: Potency: luciferase luminescence; viability change: measured here: cytotoxicity max response. The procedure, abridged:
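Concentration-response on A549 ARE_Fluc reporter cells exposed 18-24 h at 37 C, 5% CO2. Cytotoxicity read first by CellTiter-Fluor fluorescence (Ex 405/Em 525), then Nrf2 inhibition by BugLite luminescence after 15 min.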

In experiment [13] the target is Phosphoglycerate kinase, glycosomal (Trypanosoma brucei brucei) (UniProt P07378). Put plainly: qHTS Validation Assay to Find Inhibitors of Phosphoglycerate Kinase (AID 504547).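 Note: control wells lack PGK and mark full inhibition.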 The procedure, abridged: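 In TEA buffer (100mM, pH 7.6) containing 5mM MgCl2 and 0.01% Tween-20, the GAPDH-coupled PGK reaction proceeded for 60 minutes at room temperature before a single luminescence reading using Kinase-Glo Plus.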

Experiment [14] concerns the target Thyrotropin-releasing hormone receptor (Homo sapiens) (UniProt P34981). Put plainly: qHTS for Small Molecule Agonists and Allosteric Enhancers of Human TRH Receptor: Validation Screen for Agonists (AID 493127;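 active = calcium activation more than 3 SD above the typical response in the agonist read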;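 note: intracellular calcium rise by fluo-8 fluorescence before TRH EC20 addition; 0% is about no effect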). Conditions: TRH receptor agonist cell assay; at 2 µM; stronger effect = higher value. The procedure, abridged:
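Compound-evoked intracellular calcium release in fluo-8-loaded TRHR cells, read kinetically on FDSS (Ex 480/Em 530, 1 s/cycle) after 23 nL pintool transfer. Agonist phase preceded 10 nM TRH EC20 addition.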

Experiment [15] in a line: qHTS for Inhibitors of ATXN expression: Validation of Cytotoxic Assay (AID 588349). Note: % is set by controls: 0 for no effect and ±100 for the full control effect. In a few lines: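 Cytotoxicity counter-screen: ATP-based luminescent viability (CellTiter Glo) after 72 hr exposure of HEK293 cells to a compound titration at 37 degrees C.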
Experiment [16] addresses Estrogen receptor (Homo sapiens) (UniProt P03372). Nature of the experiment: qHTS assay for small molecule agonists of estrogen receptor alpha signaling (AID 588514; calls by dose curve;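 note: 0% = vehicle only and 100% = reference agonist; nearly all actives have a fitted effect of over 70% in size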). In a few lines:
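EC50 and efficacy came from Hill fits of beta-lactamase reporter signal (CCF4 dye, 2 h at room temperature) scaled between DMSO and 20 nM 17-beta-estradiol. Agonist mode: HEK293 ER-alpha-UAS-bla cells in charcoal/dextran-stripped serum medium, 18 h compound exposure at 37 C.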

In experiment [17] the target is Bile acid receptor (Homo sapiens) (UniProt Q96RI1). Nature of the experiment: qHTS assay for small molecule antagonists of farnesoid X receptor signaling (AID 588526; calls by dose curve; note: potency is the fitted concentration of half-maximal effect). In a few lines: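 Concentration-response titrations were fitted to the Hill equation for half-maximal inhibition and maximal response, with data normalised to 50 uM chenodeoxycholic acid and DMSO control wells. Cells: FXR-UAS-bla HEK293T, dialyzed FBS.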

In experiment [18] the target is Peptidyl-prolyl cis-trans isomerase NIMA-interacting 1 (Homo sapiens) (UniProt Q13526). Put plainly: qHTS Validation Assay to Find Inhibitors of Pin1 (AID 504536; active = well fitted inhibition curve with a large enough effect in the polarisation, with a control signal flat, not every such curve was filed as active; the % refers to the polarisation;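 note: 0% = full Pin1 enzyme wells and -100% = no-enzyme wells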). The procedure, abridged:
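Fluorescence polarization competition: compounds (titration) displace HiFluor-488-labeled Pin1-1b peptide from Pin1 (0.3 uM final) in pH 7.5 HEPES buffer with DTT, 10 min at room temperature; %Activity normalized to no-enzyme wells, curves fitted.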

Inconclusive results are not listed. The source made the active and inactive calls. Unless noted, calls come from the whole dose curve; as a rule, active = well fitted curve in the direction sought with a large enough effect; inconclusive = small, poorly fitted or top-dose-only effect, or another doubt; inactive = no such curve, though single readings can be large; an effect the other way counts as inactive or inconclusive.

Chain of Estrogen receptor (Homo sapiens) (P03372 whole entry, looked up): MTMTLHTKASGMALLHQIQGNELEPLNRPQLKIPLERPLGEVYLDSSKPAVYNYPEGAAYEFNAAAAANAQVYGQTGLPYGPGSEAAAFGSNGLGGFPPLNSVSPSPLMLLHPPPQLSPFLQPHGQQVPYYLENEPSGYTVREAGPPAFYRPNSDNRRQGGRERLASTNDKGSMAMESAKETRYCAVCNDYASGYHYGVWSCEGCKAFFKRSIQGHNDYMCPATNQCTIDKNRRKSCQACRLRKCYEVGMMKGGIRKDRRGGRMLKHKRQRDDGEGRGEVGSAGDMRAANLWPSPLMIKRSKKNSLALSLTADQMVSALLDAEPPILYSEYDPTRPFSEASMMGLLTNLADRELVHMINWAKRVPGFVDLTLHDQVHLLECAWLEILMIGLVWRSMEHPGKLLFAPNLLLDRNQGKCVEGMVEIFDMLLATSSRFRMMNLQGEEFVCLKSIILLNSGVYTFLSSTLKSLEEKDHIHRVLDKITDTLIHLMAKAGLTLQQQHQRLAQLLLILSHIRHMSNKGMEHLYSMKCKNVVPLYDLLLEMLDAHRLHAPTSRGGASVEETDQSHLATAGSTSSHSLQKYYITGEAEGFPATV
Chain of Bile acid receptor (Homo sapiens) (Q96RI1 whole entry, looked up): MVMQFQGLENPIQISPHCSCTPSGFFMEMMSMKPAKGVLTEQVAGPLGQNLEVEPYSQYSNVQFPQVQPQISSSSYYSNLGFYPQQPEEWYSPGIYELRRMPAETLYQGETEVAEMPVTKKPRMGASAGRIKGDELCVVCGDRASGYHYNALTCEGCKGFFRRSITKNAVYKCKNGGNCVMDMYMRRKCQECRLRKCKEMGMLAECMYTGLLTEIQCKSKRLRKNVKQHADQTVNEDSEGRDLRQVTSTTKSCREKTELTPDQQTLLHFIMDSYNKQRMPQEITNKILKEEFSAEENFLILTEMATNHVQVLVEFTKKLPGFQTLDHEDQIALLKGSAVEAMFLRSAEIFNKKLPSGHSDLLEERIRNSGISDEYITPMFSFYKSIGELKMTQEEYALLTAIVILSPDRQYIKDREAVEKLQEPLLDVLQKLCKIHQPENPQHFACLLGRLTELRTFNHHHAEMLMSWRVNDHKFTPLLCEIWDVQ
Chain of Ubiquitin carboxyl-terminal hydrolase 1 (Homo sapiens) (O94782 whole entry, looked up): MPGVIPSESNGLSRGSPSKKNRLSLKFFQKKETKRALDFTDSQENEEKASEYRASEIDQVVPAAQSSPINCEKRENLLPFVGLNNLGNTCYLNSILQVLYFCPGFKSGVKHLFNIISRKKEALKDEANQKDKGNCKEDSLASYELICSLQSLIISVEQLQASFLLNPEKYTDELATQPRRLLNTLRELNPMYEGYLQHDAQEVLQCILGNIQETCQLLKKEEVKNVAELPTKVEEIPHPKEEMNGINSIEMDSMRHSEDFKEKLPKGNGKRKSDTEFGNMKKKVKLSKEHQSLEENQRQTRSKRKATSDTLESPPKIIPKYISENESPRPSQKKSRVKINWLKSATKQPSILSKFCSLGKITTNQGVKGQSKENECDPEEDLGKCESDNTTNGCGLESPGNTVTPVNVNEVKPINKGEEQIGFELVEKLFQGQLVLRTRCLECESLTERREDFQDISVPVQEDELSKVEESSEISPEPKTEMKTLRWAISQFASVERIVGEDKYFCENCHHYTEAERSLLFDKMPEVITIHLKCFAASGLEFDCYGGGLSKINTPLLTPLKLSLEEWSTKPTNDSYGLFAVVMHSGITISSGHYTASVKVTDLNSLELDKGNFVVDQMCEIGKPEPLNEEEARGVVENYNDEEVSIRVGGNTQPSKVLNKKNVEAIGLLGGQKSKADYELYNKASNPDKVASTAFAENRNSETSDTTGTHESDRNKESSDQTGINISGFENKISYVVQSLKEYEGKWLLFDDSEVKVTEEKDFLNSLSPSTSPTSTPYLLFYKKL
Chain of phosphoglycerate mutase (Leishmania major) (Q4Q090 1-553): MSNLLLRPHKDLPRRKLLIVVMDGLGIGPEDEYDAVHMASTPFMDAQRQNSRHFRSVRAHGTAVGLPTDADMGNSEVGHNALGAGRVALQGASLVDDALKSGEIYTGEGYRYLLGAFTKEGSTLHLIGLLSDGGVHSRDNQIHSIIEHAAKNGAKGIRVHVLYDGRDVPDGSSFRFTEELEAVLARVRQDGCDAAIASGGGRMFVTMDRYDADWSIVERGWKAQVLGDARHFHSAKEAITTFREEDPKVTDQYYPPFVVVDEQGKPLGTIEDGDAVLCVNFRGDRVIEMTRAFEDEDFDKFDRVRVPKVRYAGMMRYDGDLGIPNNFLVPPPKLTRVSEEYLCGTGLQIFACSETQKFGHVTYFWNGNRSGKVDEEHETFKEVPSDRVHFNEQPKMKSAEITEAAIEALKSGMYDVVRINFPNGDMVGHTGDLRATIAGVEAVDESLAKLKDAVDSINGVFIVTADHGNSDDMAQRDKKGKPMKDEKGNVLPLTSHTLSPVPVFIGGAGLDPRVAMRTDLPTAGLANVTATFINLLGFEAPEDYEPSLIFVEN
Chain of Peptidyl-prolyl cis-trans isomerase NIMA-interacting 1 (Homo sapiens) (Q13526 whole entry, looked up): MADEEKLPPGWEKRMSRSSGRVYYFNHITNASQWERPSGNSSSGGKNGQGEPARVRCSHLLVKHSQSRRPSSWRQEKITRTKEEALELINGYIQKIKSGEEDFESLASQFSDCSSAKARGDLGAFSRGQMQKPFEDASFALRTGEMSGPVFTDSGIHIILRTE
Chain of Thyrotropin-releasing hormone receptor (Homo sapiens) (P34981 whole entry, looked up): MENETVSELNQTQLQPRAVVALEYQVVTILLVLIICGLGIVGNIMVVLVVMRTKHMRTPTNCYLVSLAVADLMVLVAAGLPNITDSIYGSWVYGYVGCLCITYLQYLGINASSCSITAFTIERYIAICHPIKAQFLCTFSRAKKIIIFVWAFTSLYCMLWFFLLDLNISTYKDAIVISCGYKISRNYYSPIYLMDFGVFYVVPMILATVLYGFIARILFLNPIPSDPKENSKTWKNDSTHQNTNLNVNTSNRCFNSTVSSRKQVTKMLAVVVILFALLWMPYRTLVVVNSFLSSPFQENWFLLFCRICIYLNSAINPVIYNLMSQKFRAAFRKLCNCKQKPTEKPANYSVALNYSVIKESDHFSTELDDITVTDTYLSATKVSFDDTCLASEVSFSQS
Chain of Phosphoglycerate kinase, glycosomal (Trypanosoma brucei brucei) (P07378 whole entry, looked up): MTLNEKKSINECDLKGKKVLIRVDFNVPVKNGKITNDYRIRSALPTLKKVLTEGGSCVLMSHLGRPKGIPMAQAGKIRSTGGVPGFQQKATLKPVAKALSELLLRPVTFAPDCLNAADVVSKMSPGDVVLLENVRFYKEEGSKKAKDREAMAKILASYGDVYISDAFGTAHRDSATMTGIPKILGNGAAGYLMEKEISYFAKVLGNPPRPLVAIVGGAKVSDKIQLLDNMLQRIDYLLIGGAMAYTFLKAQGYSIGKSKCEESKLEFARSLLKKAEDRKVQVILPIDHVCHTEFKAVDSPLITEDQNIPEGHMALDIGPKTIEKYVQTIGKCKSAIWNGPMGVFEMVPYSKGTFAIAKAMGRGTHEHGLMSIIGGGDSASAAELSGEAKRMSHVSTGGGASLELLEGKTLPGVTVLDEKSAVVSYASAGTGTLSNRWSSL
Chain of Galactokinase (Homo sapiens) (P51570 whole entry, looked up): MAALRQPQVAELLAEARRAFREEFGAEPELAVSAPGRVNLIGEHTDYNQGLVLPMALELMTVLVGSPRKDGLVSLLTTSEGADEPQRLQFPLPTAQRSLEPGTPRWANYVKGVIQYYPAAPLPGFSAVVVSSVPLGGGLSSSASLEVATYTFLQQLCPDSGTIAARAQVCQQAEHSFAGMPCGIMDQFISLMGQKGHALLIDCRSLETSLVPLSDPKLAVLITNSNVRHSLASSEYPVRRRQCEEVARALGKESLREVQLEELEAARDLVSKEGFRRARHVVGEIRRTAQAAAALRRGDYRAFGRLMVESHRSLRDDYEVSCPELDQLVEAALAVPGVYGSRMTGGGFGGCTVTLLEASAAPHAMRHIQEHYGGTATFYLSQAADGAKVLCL
Chain of DNA dC->dU-editing enzyme APOBEC-3G (Homo sapiens) (Q9HC16 whole entry, looked up): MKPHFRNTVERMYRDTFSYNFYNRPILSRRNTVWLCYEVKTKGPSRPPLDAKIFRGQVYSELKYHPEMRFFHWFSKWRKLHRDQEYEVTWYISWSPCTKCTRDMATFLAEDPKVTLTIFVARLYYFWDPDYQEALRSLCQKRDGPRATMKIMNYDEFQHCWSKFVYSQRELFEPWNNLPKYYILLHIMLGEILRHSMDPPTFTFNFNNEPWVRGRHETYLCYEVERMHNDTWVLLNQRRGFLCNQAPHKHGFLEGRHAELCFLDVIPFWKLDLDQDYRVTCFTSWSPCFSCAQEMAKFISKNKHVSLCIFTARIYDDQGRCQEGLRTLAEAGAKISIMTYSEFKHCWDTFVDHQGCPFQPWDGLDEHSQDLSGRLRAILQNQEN

On to `COc1ccc2c(c1)c(CC(=O)O)c(C)n2C(=O)c1ccc(Cl)cc1`, for which the Potency entry in experiment [1], in experiment [2], in [4], in experiment [5], in experiment [7] and in experiment [8] was “inactive” throughout. For the same compound, the compound was classed as inactive in [3], in [6], in experiment [9] and in experiment [10]. Besides, the activation in experiment [11] is -9.17% (inactive).

For `CCN1CCCC1CNC(=O)c1cc(S(=O)(=O)CC)c(N)cc1OC` (stereo not given), the Potency entry in experiment [1], in experiment [2], in experiment [12], in [13], in experiment [7] and in [8] was “inactive” in each case. The viability change in experiment [12] was determined as 7.74%. Also, the outcome in experiment [3] and in experiment [6] was inactive.

With `NC12CC3CC(CC(C3)C1)C2`, the Potency entry in [1], in [2], in [5], in [7] and in [8] was “inactive” in each case. Moreover, in experiment [3], the outcome was inactive.

As to `CN(C)C(=O)C(CCN1CCC(O)(c2ccc(Cl)cc2)CC1)(c1ccccc1)c1ccccc1`, the Potency result in experiment [2], in experiment [4] and in [7] was “inactive” each time. Besides, the activation in experiment [14] is 17% (inactive). The compound was called inactive in [3], in experiment [6] and in experiment [9].

On to `Cn1c(=O)c2[nH]cnc2n(C)c1=O`, for which the Potency result in experiment [2], in [12], in experiment [4], in experiment [5], in experiment [13] and in experiment [8] was “inactive” throughout. The Potency entry in experiment [17] is “inactive”. In addition, the activation in experiment [14] is 0.688% (inactive). For the same compound, the viability change in experiment [12] turned out to be 0.231%. In addition, the outcome in experiment [3], in [6], in experiment [15], in [10] and in experiment [16] was inactive.

`O=c1c(-c2ccc(O)cc2)coc2cc(O)cc(O)c12`: the figures for the Potency in experiment [1] and in experiment [17] were 9.2 µM (active) and 25.1 µM (active), respectively. In addition, the Potency entry in experiment [12], in [4], in [18], in experiment [7] and in experiment [8] was “inactive” each time. Also, the viability change in [12] was -6.66%. Also, the compound was classed as inactive in experiment [3] and in experiment [6].

For the compound `O=C1Cc2cc(CCN3CCN(c4nsc5ccccc45)CC3)c(Cl)cc2N1`, the Potency result in [1], in [12] and in experiment [18] was “inactive” throughout. Moreover, in experiment [2], the Potency is 9.2 µM (active). Moreover, the viability change in experiment [12] was -17.6%. Also, the result in experiment [3] and in [6] was inactive.

In the case of `Cc1cnc(C(=O)NCCc2ccc(S(=O)(=O)NC(=O)NC3CCCCC3)cc2)cn1`, the Potency entry in experiment [1], in experiment [12], in [18] and in experiment [8] was “inactive” throughout. Further, the viability change in [12] is -0.248%. Also, the call in experiment [3] and in experiment [6] was inactive.

For the compound `NS(=O)(=O)c1cc2c(cc1Cl)NCNS2(=O)=O`, the Potency entry in experiment [1], in [12], in experiment [4], in experiment [5], in experiment [13] and in experiment [7] was “inactive” throughout. Moreover, the Potency result in experiment [8] and in experiment [17] was “inactive” throughout. Further, in [14], the activation is 0.938% (inactive). For the same compound, in experiment [12], the viability change is -1.09%. Further, the compound was called inactive in [3], in experiment [6], in experiment [10] and in experiment [16].

Values taken from PubChem BioAssay (NCATS).
